PubChem BioAssay (NCATS)
Values joined by “and” are separate entries in the source; they are usually repeats but may differ in a detail not shown here. Equal entries are not always repeated. Results filed as inconclusive are left out. Active and inactive are the calls of the source. The call rests on the fitted dose curve.

Test: Primary qHTS to identify inhibitors of SARS-CoV-2 cell entry (AID 1645846); further: nearly all actives have a fitted effect of over 45% in size
Settings: SARS-CoV-2 pseudovirus cell entry assay, luminescence; activity change, negative = inhibition: at 57.1 µM (top of the series) unless noted; series mostly up to 57.1 µM
Summary of the method: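 Luminescence readout (Bright-Glo luciferase) 48 h after pseudoparticle addition. HEK293-ACE2 cells, 1500/well; compound pre-incubation 1 h; Normalized to spike PP and bald PP.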
Potency means the concentration at half of the fitted maximal effect.

Structure (SMILES) | activity change, negative = inhibition | outcome | Potency
COc1ccc2nc(S(=O)Cc3ncc(C)c(OC)c3C)[nH]c2c1 (centres undefined) | -4.15% |  | 
COc1cc2c(cc1OC)C(=O)C(CC1CCN(Cc3ccccc3)CC1)C2 (centres undefined) | -29.7% |  | 
Cc1cccc(Nc2ccncc2S(=O)(=O)NC(=O)NC(C)C)c1 |  | inactive | 
CC1(C)NC(=O)N(c2ccc([N+](=O)[O-])c(C(F)(F)F)c2)C1=O | -23.9% |  | 
Nc1nc(N)c2nc(-c3ccccc3)c(N)nc2n1 |  | inactive | 
CCn1cc(C(=O)O)c(=O)c2ccc(C)nc21 |  | inactive | 
CC(=O)Nc1nnc(S(N)(=O)=O)s1 | 1.7% |  | 
Cc1cn[nH]c1 | 4.3% |  | 
CC(C)(C)NC(=O)[C@H]1CC[C@H]2[C@@H]3CC[C@H]4NC(=O)C=C[C@]4(C)[C@H]3CC[C@]12C |  |  | inactive
NCCCC(O)(P(=O)(O)O)P(=O)(O)O | -4.6% and -17.5% |  | 
NNCCc1ccccc1 |  | inactive | 
Nc1nc2c(ncn2COC(CO)CO)c(=O)[nH]1 | -11.4% and -3.55% |  | 
CN(C)CCC=C1c2ccccc2C=Cc2ccccc21 |  |  | 14.1 µM (active)
Clc1ccc2c(c1)C(N1CCNCC1)=Nc1ccccc1O2 | -2.85% |  | 
Cc1[nH]c(=O)c(C#N)cc1-c1ccncc1 |  |  | inactive
Cc1ccnc2c1NC(=O)c1cccnc1N2C1CC1 | -19.4% |  | 
COc1cc2nc(N3CCN(C(=O)C4CCCO4)CC3)nc(N)c2cc1OC (centres undefined) | -6.28% |  | 
NC(=O)C(c1ccccc1)(c1ccccc1)[C@@H]1CCN(CCc2ccc3c(c2)CCO3)C1 | -1.98% |  | 
COc1ccc(Cl)cc1C(=O)NCCc1ccc(S(=O)(=O)NC(=O)NC2CCCCC2)cc1 | 4.27% |  | 
O=C(O)COCCN1CCN(C(c2ccccc2)c2ccc(Cl)cc2)CC1 (centres undefined) | -14.4% |  | 

Structure (SMILES) | activity change, negative = inhibition | outcome | Potency
CCCCc1nc(Cl)c(CO)n1Cc1ccc(-c2ccccc2-c2nn[nH]n2)cc1 |  | inactive | 
CC1(C)O[C@@H]2[C@@H](CO[C@@]3(COS(N)(=O)=O)OC(C)(C)O[C@@H]23)O1 | -8% |  | 
O=C(C1CCCCC1)N1CC(=O)N2CCc3ccccc3C2C1 (centres undefined) |  |  | inactive
O=C(OC1C[C@H]2CC[C@@H](C1)[N+]21CCCC1)C(O)(c1ccccc1)c1ccccc1 (some centres undefined) | -4.34% |  | 
COc1cc(Cc2cnc(N)nc2N)cc(OC)c1OC |  | inactive | 
CCN(CC)CCNC(=O)c1cc(Cl)c(N)cc1OC |  | inactive | 
Cc1cc(C)cc(OCC2CNC(=O)O2)c1 (centres undefined) |  | inactive | 
CC(C)(C(=O)O)c1ccc(C(O)CCCN2CCC(C(O)(c3ccccc3)c3ccccc3)CC2)cc1 (centres undefined) |  | inactive | 
CC1(C)S[C@@H]2[C@H](NC(=O)C(C(=O)O)c3ccccc3)C(=O)N2[C@H]1C(=O)O (some centres undefined) |  | inactive | 
CN/C(=C\[N+](=O)[O-])NCCSCc1ccc(CN(C)C)o1 |  | inactive | 
N[C@@H](C(=O)N[C@@H]1C(=O)N2C(C(=O)O)=C(Cl)CS[C@H]12)c1ccccc1 |  | inactive [at 11.3 µM] | 
CCC1C(=O)OCC1Cc1cncn1C (centres undefined) | 2.21% |  | 
C[C@@H]1C[C@H]2[C@@H]3CCC4=CC(=O)C=C[C@]4(C)[C@@]3(F)[C@@H](O)C[C@]2(C)[C@@]1(O)C(=O)CO |  |  | inactive
CC(C)Nc1cccnc1N1CCN(C(=O)c2cc3cc(NS(C)(=O)=O)ccc3[nH]2)CC1 |  | inactive | 
Cc1ccc(S(=O)(=O)NC(=O)NN2CCCCCC2)cc1 | 2.93% |  | 
Clc1ccc(C(c2ccccc2Cl)C(Cl)Cl)cc1 (centres undefined) | -40.6% |  | 
CN(C)CCOC(C)(c1ccccc1)c1ccccn1 (centres undefined) | 2.27% |  | 
N=c1nc(N2CCCCC2)cc(N)n1O | -11.3% |  | 
N[C@@H](Cc1cc(I)c(Oc2cc(I)c(O)c(I)c2)c(I)c1)C(=O)O | -14.2% |  | 
